For 6 molecules, outcome and AC50 results are on record in PubChem BioAssay (EPA / NIEHS).

“And” between values parts separate entries of the source, which are not always exact repeats. Identical values can stand only once. Where a structure was tested more than once in an assay, its records may differ in their call. The source made the active and inactive calls. The calls were made as follows: active = hit-call score of the fitted dose curve at least 0.9, where 1 is the maximum; inactive = score below 0.9.

Assay [1] can be described thus: ATG_M_61_CIS: Attagene CIS-FACTORIAL HepG2 Assay for M61 Transcription Factor (Internal Marker) (AID 2282937). Conditions: HepG2 Attagene CIS-FACTORIAL M61 internal marker reporter; actives raise or lower the signal. The essentials: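 Background-control endpoint: HepG2 cells with cis-regulated reporter constructs, 24 h exposure, reporter mRNA detected via fluorescent primer extension and capillary electrophoresis; values from bidirectional fitting with DMSO baseline.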

The nature of assay [2]: ATG_EGR_CIS: Attagene CIS-FACTORIAL HepG2 Assay for human Early Growth Response 1 (EGR1) (AID 2282938). As to conditions: HepG2 Attagene CIS-FACTORIAL EGR reporter mRNA; actives raise or lower the signal. The essentials: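 Endpoint derived by bidirectional fitting versus DMSO vehicle. Method: cis-promoter reporter units transfected into HepG2, 24 h dosing, RNA isolation, RT-PCR with 6-FAM primer extension and HpaI digestion, then capillary electrophoresis fluorescence detection.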

Assay [3] can be described thus: ATG_M_19_CIS: Attagene CIS-FACTORIAL HepG2 Assay for M19 Transcription Factor (Internal Marker) (AID 2282939). As to conditions: HepG2 Attagene CIS-FACTORIAL M19 internal marker reporter; actives raise or lower the signal. The essentials: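 Chemical-treated HepG2 (24 h) with MRTU constructs; reporter transcripts detected by fluorescent RT-PCR fragment analysis on capillary electrophoresis. Internal background marker, DMSO as baseline.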

A short description of assay [4]: ATG_ERE_CIS: Attagene CIS-FACTORIAL HepG2 Assay for Estrogen Response Element (ERE) (AID 2282940). Conditions: HepG2 ERE cis-reporter, Attagene RNA transcript; actives raise or lower the signal. The essentials: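 Human liver cells (HepG2) bearing transiently transfected, promoter-regulated reporter units were exposed 24 h. Reporter mRNA induction was detected by capillary electrophoresis of labelled RT-PCR products and fitted bidirectionally to DMSO.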

A short description of assay [5]: ATG_Ets_CIS: Attagene CIS-FACTORIAL HepG2 Assay for human Erythroblast Transformation Specific (ETS) (AID 2282941). Conditions: HepG2 ETS cis-reporter transcription, actives raise or lower the signal. The essentials: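 RT-PCR/capillary electrophoresis fluorescence read-out of reporter mRNA; HepG2 transient multi-reporter transfection; 24 h compound exposure; gain or loss of signal fitted bidirectionally relative to DMSO.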

Assay [6] deals with Hepatocyte nuclear factor 3-beta (Homo sapiens) (UniProt Q9Y261). Briefly: ATG_FoxA2_CIS: Attagene CIS-FACTORIAL HepG2 Assay for human Forkhead box A2 (FOXA2) (AID 2282942). Conditions: HepG2 cis-reporter transcription factor activity, 24 h; actives raise or lower the signal. The method in brief:
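Measured: reporter mRNA induction or loss in HepG2 transiently carrying multiple cis-regulated reporter units, 24 h after dosing. Quantified by RT-PCR plus capillary electrophoresis, normalised to DMSO.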

Assay [7] in a line: ATG_FoxO_CIS: Attagene CIS-FACTORIAL HepG2 Assay for human Forkhead box O (FoxO) (AID 2282943). Conditions: HepG2 Attagene cis-reporter, FoxO element, mRNA; actives raise or lower the signal. The method in brief: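 HepG2 cells transiently transfected with cis-element-driven reporter units report endogenous FoxO activity. After 24 h chemical exposure, reporter mRNA quantified by RT-PCR, fluorescent labeling, HpaI digestion and capillary electrophoresis; bidirectional fit versus DMSO.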

Assay [8] in a line: ATG_GATA_CIS: Attagene CIS-FACTORIAL HepG2 Assay for human GATA Binding Protein (AID 2282944). Conditions: HepG2 GATA cis-element reporter, Attagene multiplex mRNA; actives raise or lower the signal. The essentials:
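Transfected cis-reporter HepG2 cells were treated with chemicals for 24 hours. Total RNA was then converted to cDNA, amplified with reporter-specific primers and analysed by fluorescent capillary electrophoresis, using DMSO-treated wells as baseline.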

A short description of assay [9]: ATG_GLI_CIS: Attagene CIS-FACTORIAL HepG2 Assay for human Zinc Finger Protein GLI1 (AID 2282945). As to conditions: HepG2, Attagene cis-factorial reporter mRNA, GLI element; actives raise or lower the signal. The essentials:
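Transiently transfected HepG2 cells report endogenous transcription factor activity via cis-element-driven reporter units. After 24 h compound exposure, reporter mRNA was measured by RT-PCR with capillary electrophoresis; bidirectional fitting against DMSO baseline.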

Assay [10] deals with Bile acid receptor (Homo sapiens) (UniProt Q96RI1). Kind of assay: ATG_IR1_CIS: Attagene CIS-FACTORIAL HepG2 Assay for human Nuclear Receptor Subfamily 1 Group H Member 4 (NR1H4), IR1 submotif (AID 2282946). As to conditions: IR1 reporter transcription, actives raise or lower the signal. The essentials:
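Fluorescence of capillary-separated, HpaI-digested RT-PCR reporter products gave IR1-element mRNA induction in HepG2 cells 24 h after dosing. Endogenous transcription factors drove the cis-regulated reporters; activity was fitted bidirectionally against DMSO.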

Assay [11] in a line: ATG_GRE_CIS: Attagene CIS-FACTORIAL HepG2 Assay for human Glucocorticoid Response Elements (GRE) (AID 2282947). Conditions: HepG2 GRE cis-reporter, Attagene multiplex mRNA; actives raise or lower the signal. The essentials: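 Fluorescence intensity of reporter-specific cDNA fragments, separated by capillary electrophoresis, provides the signal. Constructs carry cis-regulating promoters in transiently transfected HepG2 liver cells; 24 h incubation; fitting is bidirectional against DMSO.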

The nature of assay [12]: ATG_ISRE_CIS: Attagene CIS-FACTORIAL HepG2 Assay for human Interferon Regulatory Factor 1 (IRF1) binding to an Interferon-Stimulated Response Element (ISRE) (AID 2282948). As to conditions: HepG2 ISRE cis-reporter (Attagene), mRNA transcription readout; actives raise or lower the signal. The method in brief: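 Read-out: fluorescent RT-PCR products resolved by capillary electrophoresis, reporting endogenous transcription factor activity via ISRE-driven reporter mRNA in transfected HepG2 cells dosed for 24 h; gain or loss fitted relative to DMSO.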

The nature of assay [13]: ATG_M_32_CIS: Attagene CIS-FACTORIAL HepG2 Assay for M32 Transcription Factor (Internal Marker) (AID 2282949).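 Also: background control marker of the multiplexed CIS panel rather than a real target.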 Conditions: HepG2 Attagene cis-factorial M32 reporter, mRNA; actives raise or lower the signal. The method in brief: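 HepG2 transfectants (cis-regulated reporter transcription units) dosed 24 h. Reporter mRNA by RT-PCR plus CE, analysed as gain or loss relative to DMSO.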

Assay [14] is described as follows: ATG_M_06_CIS: Attagene CIS-FACTORIAL HepG2 Assay for M06 Transcription Factor (Internal Marker) (AID 2282950). As to conditions: HepG2 Attagene CIS-FACTORIAL M06 internal marker reporter; actives raise or lower the signal. The method in brief:
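Cells (HepG2, transiently carrying cis-driven reporter units) receive chemical for 24 h before RNA isolation. Reporter cDNA is PCR-amplified, FAM-labelled by primer extension, HpaI-digested and sized on a capillary analyser.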

Assay [15] addresses Hypoxia-inducible factor 1-alpha (Homo sapiens) (UniProt Q16665). Kind of assay: ATG_HIF1a_CIS: Attagene CIS-FACTORIAL HepG2 Assay for human Hypoxia Inducible Factor 1 (HIF1A) (AID 2282951). Conditions: HepG2 Attagene cis-factorial HIF1a reporter transcription; actives raise or lower the signal. The method in brief: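 Dosed 24 h, transfected HepG2 cells yielded total RNA whose reporter transcripts were RT-PCR-amplified and sized by capillary electrophoresis using fluorescent labelling; DMSO defined baseline, with gain and loss of signal both fitted.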

Assay [16] has as its target Hepatocyte nuclear factor 6 (Homo sapiens) (UniProt Q9UBC0). Kind of assay: ATG_HNF6_CIS: Attagene CIS-FACTORIAL HepG2 Assay for human Hepatocyte Nuclear Factor 6 (HNF6) (AID 2282952). Conditions: HepG2 Attagene cis-factorial HNF6 reporter transcription; actives raise or lower the signal. The essentials:
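Twenty-four-hour chemical treatment of reporter-transfected HepG2 cells precedes RNA isolation, DNase-treated reverse transcription and PCR of reporter sequences. Labelled fragments are sized by capillary electrophoresis and fitted bidirectionally versus DMSO.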

In assay [17] the target is Heat shock factor protein 1 (Homo sapiens) (UniProt Q00613). Kind of assay: ATG_HSE_CIS: Attagene CIS-FACTORIAL HepG2 Assay for human Heat Shock Transcription Factor 1 (HSE) (AID 2282953). As to conditions: HepG2 HSE cis-reporter, Attagene RNA transcription; actives raise or lower the signal. The method in brief:
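Liver-derived HepG2 cells carry transiently introduced multiple reporter units governed by cis promoters. Reporter RNA measured 24 h post-dose through reverse transcription, PCR amplification, fluorescent labelling and capillary electrophoresis, normalised to DMSO.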

A short description of assay [18]: ATG_MRE_CIS: Attagene CIS-FACTORIAL HepG2 Assay for human Metal Responsive Element (MRE) (AID 2282954). Conditions: HepG2 MRE cis-reporter transcription, Attagene multiplex; actives raise or lower the signal. The method in brief: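 Measured here is mRNA induction from an MRE cis-element reporter in HepG2 after 24 h, quantified by fluorescence of labelled RT-PCR products on capillary electrophoresis; gain- and loss-of-signal fits use DMSO as baseline.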

A short description of assay [19]: ATG_PBREM_CIS: Attagene CIS-FACTORIAL HepG2 Assay for human Phenobarbital-responsive Enhancer Module (PBREM) (AID 2282955). As to conditions: HepG2 PBREM cis-reporter, Attagene multiplexed transcription; actives raise or lower the signal. The method in brief: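 Transfected liver-derived HepG2 cells exposed 24 h; PBREM reporter transcript quantified via RT-PCR and capillary electrophoresis, with activity in either direction referenced to DMSO.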

Hepatocyte nuclear factor 3-beta (Homo sapiens), sequence (Q9Y261 whole entry, looked up): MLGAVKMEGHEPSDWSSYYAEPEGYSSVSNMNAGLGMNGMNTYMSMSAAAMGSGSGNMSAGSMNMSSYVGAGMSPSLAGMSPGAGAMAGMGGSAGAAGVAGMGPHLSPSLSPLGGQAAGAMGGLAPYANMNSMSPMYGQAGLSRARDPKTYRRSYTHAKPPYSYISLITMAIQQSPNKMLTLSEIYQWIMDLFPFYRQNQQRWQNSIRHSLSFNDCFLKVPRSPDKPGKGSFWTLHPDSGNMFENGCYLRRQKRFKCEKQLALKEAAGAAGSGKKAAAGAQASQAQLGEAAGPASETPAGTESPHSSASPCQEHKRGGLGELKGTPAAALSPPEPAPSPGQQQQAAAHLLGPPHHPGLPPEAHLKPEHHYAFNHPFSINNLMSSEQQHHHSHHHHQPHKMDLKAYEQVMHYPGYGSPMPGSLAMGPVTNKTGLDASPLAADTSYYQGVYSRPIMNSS
Bile acid receptor (Homo sapiens), sequence (Q96RI1 whole entry, looked up): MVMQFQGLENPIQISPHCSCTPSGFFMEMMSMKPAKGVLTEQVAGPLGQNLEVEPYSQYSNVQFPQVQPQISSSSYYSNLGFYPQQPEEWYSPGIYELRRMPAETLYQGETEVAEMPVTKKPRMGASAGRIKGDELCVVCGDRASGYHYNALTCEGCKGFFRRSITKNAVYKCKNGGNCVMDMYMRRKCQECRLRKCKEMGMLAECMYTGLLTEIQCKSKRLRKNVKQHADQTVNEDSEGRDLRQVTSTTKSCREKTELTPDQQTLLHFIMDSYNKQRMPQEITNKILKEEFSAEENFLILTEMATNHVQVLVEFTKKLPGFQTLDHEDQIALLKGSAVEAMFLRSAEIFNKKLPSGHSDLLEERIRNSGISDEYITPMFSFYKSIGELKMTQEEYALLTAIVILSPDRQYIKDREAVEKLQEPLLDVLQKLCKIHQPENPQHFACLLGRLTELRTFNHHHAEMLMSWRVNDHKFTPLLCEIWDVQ
Heat shock factor protein 1 (Homo sapiens), sequence (Q00613 whole entry, looked up): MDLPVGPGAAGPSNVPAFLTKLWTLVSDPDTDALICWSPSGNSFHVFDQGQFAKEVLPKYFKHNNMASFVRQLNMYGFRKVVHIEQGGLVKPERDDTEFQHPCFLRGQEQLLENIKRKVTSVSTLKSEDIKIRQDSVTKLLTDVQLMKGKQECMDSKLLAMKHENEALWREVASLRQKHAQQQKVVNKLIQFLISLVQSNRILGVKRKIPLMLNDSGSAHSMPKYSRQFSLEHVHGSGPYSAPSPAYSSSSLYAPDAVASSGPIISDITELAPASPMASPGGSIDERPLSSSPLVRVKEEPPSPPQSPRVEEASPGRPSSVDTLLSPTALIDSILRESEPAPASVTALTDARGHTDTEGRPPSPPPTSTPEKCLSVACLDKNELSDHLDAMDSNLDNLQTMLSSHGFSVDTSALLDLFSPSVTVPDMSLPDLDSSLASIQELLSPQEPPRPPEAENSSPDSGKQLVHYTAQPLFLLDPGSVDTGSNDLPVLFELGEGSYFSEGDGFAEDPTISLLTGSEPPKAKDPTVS
Hypoxia-inducible factor 1-alpha (Homo sapiens), sequence (Q16665 whole entry, looked up): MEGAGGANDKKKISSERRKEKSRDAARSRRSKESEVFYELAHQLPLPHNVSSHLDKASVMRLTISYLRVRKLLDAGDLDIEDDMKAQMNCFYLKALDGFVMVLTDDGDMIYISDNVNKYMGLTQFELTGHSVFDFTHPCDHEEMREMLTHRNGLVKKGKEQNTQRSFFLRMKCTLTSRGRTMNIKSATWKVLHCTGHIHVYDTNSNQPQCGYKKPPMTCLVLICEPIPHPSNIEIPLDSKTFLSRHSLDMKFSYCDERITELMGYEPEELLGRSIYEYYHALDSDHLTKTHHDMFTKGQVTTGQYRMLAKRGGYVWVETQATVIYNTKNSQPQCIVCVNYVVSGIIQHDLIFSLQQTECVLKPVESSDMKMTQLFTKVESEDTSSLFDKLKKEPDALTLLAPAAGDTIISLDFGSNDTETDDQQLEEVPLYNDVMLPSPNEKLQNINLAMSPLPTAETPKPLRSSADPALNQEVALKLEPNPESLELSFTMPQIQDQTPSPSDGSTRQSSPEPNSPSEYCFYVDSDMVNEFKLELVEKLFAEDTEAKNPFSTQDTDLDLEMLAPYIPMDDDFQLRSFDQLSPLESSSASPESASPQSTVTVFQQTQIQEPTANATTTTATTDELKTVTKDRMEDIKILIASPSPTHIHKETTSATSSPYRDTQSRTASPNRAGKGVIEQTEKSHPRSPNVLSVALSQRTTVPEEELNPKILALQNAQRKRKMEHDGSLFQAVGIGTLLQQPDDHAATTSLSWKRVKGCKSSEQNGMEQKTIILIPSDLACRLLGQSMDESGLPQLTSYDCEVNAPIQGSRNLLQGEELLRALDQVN
Hepatocyte nuclear factor 6 (Homo sapiens), sequence (Q9UBC0 whole entry, looked up, the tested form may be a part): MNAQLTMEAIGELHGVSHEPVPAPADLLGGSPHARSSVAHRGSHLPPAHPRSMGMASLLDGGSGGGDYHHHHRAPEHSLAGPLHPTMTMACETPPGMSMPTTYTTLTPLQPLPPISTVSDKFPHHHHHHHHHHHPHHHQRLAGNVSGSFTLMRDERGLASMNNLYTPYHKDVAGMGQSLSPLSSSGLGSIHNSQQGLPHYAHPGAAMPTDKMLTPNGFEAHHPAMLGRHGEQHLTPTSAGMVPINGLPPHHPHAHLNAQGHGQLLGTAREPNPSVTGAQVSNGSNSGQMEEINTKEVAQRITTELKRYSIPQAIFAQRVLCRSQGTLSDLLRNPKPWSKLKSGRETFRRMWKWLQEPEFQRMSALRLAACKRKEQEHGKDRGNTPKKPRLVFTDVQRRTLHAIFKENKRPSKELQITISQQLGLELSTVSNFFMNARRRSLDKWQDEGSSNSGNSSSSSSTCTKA

As for `CC1=C2C[C@H]3[C@@H](CC=C4C[C@@H](O)CC[C@@]43C)[C@@H]2CC[C@]12O[C@@H]1C[C@H](C)CN[C@H]1[C@H]2C`, the call in [1], in [2], in assay [3], in assay [4], in assay [5] and in [7] was inactive. For the same molecule, the molecule was classed as inactive in [8], in [9], in [11], in [12], in [13] and in assay [14]. Moreover, the molecule was classed as inactive in [15], in [16], in assay [17] and in assay [19]. The AC50 in assay [6] was 13 µM (active); in [10], 8.12 µM (active); in assay [18], 16.1 µM (active).
`CCOCCOC(C)=O`: the call in assay [1], in [2], in assay [3], in assay [4], in assay [5] and in assay [6] was inactive. Moreover, the molecule was classed as inactive in assay [7], in assay [8], in [9], in assay [11], in assay [12] and in [13]. Besides, the result in [14], in [15], in [16], in assay [17] and in assay [18] was inactive.
As for `CCOP(=S)(OCC)SCSC(C)(C)C`, the outcome in assay [1], in assay [2], in assay [3], in assay [5], in assay [6] and in assay [7] was inactive. Also, the call in assay [8], in [9], in assay [12], in assay [13], in assay [14] and in assay [15] was inactive. Also, the result in assay [16], in [17], in assay [18] and in assay [19] was inactive. For the same molecule, the AC50 in assay [4] was 29.7 µM (active) and 5.91 µM (active); in assay [12], 63.5 µM (active).
Consider `Cc1ccccc1CO[C@@H]1C[C@@]2(C(C)C)CC[C@]1(C)O2`, for which the result in assay [1], in [2], in assay [3], in [5], in assay [6] and in assay [7] was inactive. In addition, the result in [8], in assay [9], in [12], in assay [13], in assay [14] and in assay [15] was inactive. Also, the result in assay [16], in [17], in assay [18] and in assay [19] was inactive.
As for `OCC(O)CO`, the call in [1], in [2], in assay [3], in assay [4], in assay [5] and in assay [6] was inactive. Also, the result in assay [7], in assay [8], in assay [9], in assay [10], in assay [11] and in assay [12] was inactive. In addition, the molecule was classed as inactive in assay [13], in [14], in [15], in [16], in assay [17] and in assay [18]. Further, in assay [4], the concentration at half-maximal activity (AC50) was 76.6 µM (active).
Take `C1CC2OC2CC1C1CO1` (configuration not stated): the outcome in [1], in assay [2], in assay [3], in assay [4], in assay [5] and in assay [6] was inactive. In addition, the call in assay [7], in assay [8], in assay [9], in assay [10], in assay [12] and in assay [13] was inactive. For the same molecule, the call in assay [14], in [15], in [16], in [17], in assay [18] and in assay [19] was inactive.

The AC50 is the concentration giving half of the maximal activity seen.
